TRPML1 ag: activates the human TRPML1 channel. activation, % (test concentration not listed). AID 624414. 0.12% of 410,000 active. TRPML1-expressing cells, Ca2+ dye fluorescence, FDSS. Q9GZU1; in the data active = activation above about 50%
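Cells: TRPML1-DL, 1X Tet inducer, ~16 h at 37 degrees C/5% CO2. Dye: ABD Ca8 no-wash + quencher, 45-90 min RT. Read: 10 s baseline, compound add, 110 s agonist phase; 54-4 EC80 (4uM final), 110 s antagonist phase.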
TRHR enhancer-1: allosterically enhances the human TRH receptor; 0.66% of 360,000 active; AID 493056; TRHR cells, fluo-8 calcium fluorescence, EC20 TRH enhancement; P34981; enhancement, % at 2 µM; in the data active = enhancement above about 30%
Target sequence (P34981 whole entry, looked up): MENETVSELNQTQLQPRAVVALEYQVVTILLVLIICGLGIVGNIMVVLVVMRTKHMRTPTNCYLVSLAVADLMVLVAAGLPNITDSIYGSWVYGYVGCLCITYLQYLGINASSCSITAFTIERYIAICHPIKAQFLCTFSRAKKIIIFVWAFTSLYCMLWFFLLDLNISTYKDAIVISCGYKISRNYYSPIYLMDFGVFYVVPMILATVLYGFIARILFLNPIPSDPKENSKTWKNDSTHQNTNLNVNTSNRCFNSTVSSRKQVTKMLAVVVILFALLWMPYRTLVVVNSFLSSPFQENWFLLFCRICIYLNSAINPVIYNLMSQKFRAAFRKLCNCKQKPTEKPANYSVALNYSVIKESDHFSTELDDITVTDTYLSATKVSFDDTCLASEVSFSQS
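Enhancer read-out: after compound pinning and an initial kinetic agonist-mode read, an EC20 of TRH (10 nM final) was injected and fluo-8 calcium signal (Ex 480/Em 530) followed at 1 s/cycle for 100 cycles in TRHR-expressing cells.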
Glioma ERSR ind: ER stress response induction in glioma | Potency, µM, hits mostly activators | 0.02% of 420,000 active | U87-MG GRP78 promoter luciferase reporter, 16 h | AID 602332; also: series mostly up to about 76 µM; nearly all actives have a fitted effect of over 35% in size
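Stably transfected U87-MG human glioma cells carrying a GRP78-based luminescent sensor were seeded at 1000 cells/well, pin-dosed with compounds and incubated 16 h. Luciferase reagent was then added, and end-point luminescence was read after 10 min at room temperature.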
TRHR agonist-1: TRH receptor (human) agonism. P34981. 0.18% of 360,000 active. activation, % at 2 µM. AID 493084. TRHR cells, calcium flux fluo-8, FDSS agonist mode; in the data active = activation above about 30%
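Read-out: compound-evoked intracellular calcium rise in TRHR cells, fluo-8 dye, kinetic FDSS fluorescence at 1 s/cycle following a 10-cycle baseline. Cells cultured overnight before dye loading (30 min–1.5 h, RT).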
TRPML1 blocker: blocks the human TRPML1 channel; TRPML1-inducible cells, Ca2+ dye fluorescence, FDSS; active compounds read low; inhibition of EC80 agonist-evoked calcium signal; AID 624415; activity change, negative = inhibition, % (test concentration not listed); 0.02% of 390,000 active; in the data active = activity change below about -50%;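 also: stimulus is agonist 54-4 at its EC80 concentration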
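TRPML1-DL cells, Tet-induced overnight (~16 h, 37 °C) at 1,500 cells/well, were loaded with Ca8 no-wash dye plus quencher for 45-90 min at room temperature. Compounds were pinned during FDSS kinetic reading; agonist 54-4 at EC80 (4 uM final) then added.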
TRHR enhancer-2: confirmation of human TRH receptor allosteric enhancers; TRH receptor cell assay, enhancer confirmation qHTS; 970 tested, under 10 active; activity change, negative = inhibition, % at 46.1 µM; shares compounds with TRHR enhancer-1;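 also: compound effect scored on response to added TRH at EC20 of 10 nM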
TRHR agonist-2: confirmation of human TRH receptor agonists. Potency, µM (highest dose often 46.1 µM), most hits filed as activators. AID 493078. shares compounds with TRHR enhancer-1. TRHR-expressing cells, agonist activation read-out. 8% of 970 active; also: nearly all actives have a fitted effect of over 75% in size
Large screens that a line does not name were inactive (follow-up assays come after a bar, where shown). Compounds with a hit are over-represented: about 0.8% of the library has one in this group of screens. Unless noted, calls follow the shape of the dose curve; as a rule, active = well fitted curve in the direction sought with a large enough effect; inconclusive = small, poorly fitted or top-dose-only effect, or another doubt; inactive = no such curve, though single readings can be large; an effect the other way counts as inactive or inconclusive.

COc1ccc(CNC(=O)c2cccc(NC(=O)CC3SC(N4CCCCC4)=NC3=O)c2)cc1 (configuration not stated)	none (no result: TRHR enhancer-1, TRHR agonist-1)
O=C(Nc1cc(C(=O)N2CCN(CCO)CC2)c2c(c1)ncn2C1CCCC1)c1ccccc1	none (no result: TRPML1 ag, TRHR enhancer-1, TRHR agonist-1, TRPML1 blocker)
CCN(CC)CCN(C(=O)c1ccc2c(c1)CCCC2)c1nc2c(C)cccc2s1	TRHR agonist-1 38 | TRHR enhancer-2 inactive | TRHR agonist-2 inactive
Nc1nc(SCc2c(Cl)cccc2Cl)n[nH]1	TRHR enhancer-1 45 | TRHR enhancer-2 inactive | TRHR agonist-2 inactive
CN(CC(=O)NCc1ccc2c(c1)OCO2)S(=O)(=O)c1ccc(F)cc1	TRHR enhancer-1 43 | TRHR enhancer-2 inactive | TRHR agonist-2 inactive
COc1ccc2c(c1)OC(C)CN(CCNC(=O)c1cccc(N3CCNC3=O)c1)C2 (configuration not stated)	none (no result: TRPML1 ag, TRHR enhancer-1, TRHR agonist-1, TRPML1 blocker)
O=C(c1cc(-c2ccccc2)on1)N1CCOc2ccc(CN3CCOCC3)cc2C1	none (no result: TRPML1 ag, TRHR enhancer-1, TRHR agonist-1, TRPML1 blocker)
Cc1ccc(-c2nnc(Nc3ccc(C(N)=O)cc3)c3ccccc23)cc1S(=O)(=O)N1CCCCC1	none
O=C(Nc1ccccc1)/C(=C/c1ccc2c(c1)OCO2)NC(=O)c1ccco1	TRHR enhancer-1 52.3 | TRHR enhancer-2 inactive | TRHR agonist-2 inactive
CC(=O)NCCNc1nc(NCc2cccs2)nc2ccsc12	none (no result: TRHR enhancer-1, TRHR agonist-1, TRPML1 blocker)
Cc1cc(/C=N/NC(=O)Cn2c3ccccc3c(=O)c3ccccc32)c(C)n1-c1ccc(Cl)cc1	TRPML1 blocker inconclusive
CN1CCN(C(=O)CSc2ccc(Cl)cc2)CC1	TRHR enhancer-1 43 | TRHR enhancer-2 inactive | TRHR agonist-2 inactive
CCN(CC)N=Nc1ccc(S(N)(=O)=O)cc1	TRHR enhancer-1 58 | TRHR enhancer-2 inactive | TRHR agonist-2 inactive
CCc1cccc2sc(NC(=O)C3CC3)nc12	TRHR enhancer-1 42.3 | TRHR enhancer-2 inactive | TRHR agonist-2 inconclusive
CC(NCCC1(C(C)C)CCOC(C)(C)C1)c1cccs1 (configuration not stated)	TRHR enhancer-1 52.1 | TRHR enhancer-2 inactive | TRHR agonist-2 inactive
COc1ccc(C2CC(c3ccccc3)=NN2C(=O)COC(=O)c2cccc(N)c2)cc1 (configuration not stated)	none (no result: TRHR enhancer-1, TRHR agonist-1)
COc1ccc(-n2cc(C(=O)N(CCN(C)C)Cc3ccccc3)c3ccccc3c2=O)cc1	TRHR enhancer-1 74 | TRHR enhancer-2 inactive | TRHR agonist-2 inactive
CC1(C(=O)NC(=S)NNC(=O)c2ccncc2)CCCCC1	none
Cc1cnc(C)c(-c2cc(F)cc3c2OC(CNC(=O)C2CCOC2)C3)n1 (configuration not stated)	none (no result: TRPML1 ag, TRHR enhancer-1, TRHR agonist-1, TRPML1 blocker)
Cc1nc(S(=O)(=O)N2CCN(C3c4ccccc4-c4ccccc43)CC2)cn1C	TRHR enhancer-1 43.1 | TRHR enhancer-2 inactive | TRHR agonist-2 inactive
COCCN(C)C(=O)c1cnn(-c2ncc3c(n2)-c2ccccc2CC3)c1C	none (no result: TRPML1 ag, TRHR enhancer-1, TRHR agonist-1, TRPML1 blocker)
CC(NC(=S)NC(=O)c1ccccc1Br)c1ccccc1 (configuration not stated)	TRHR enhancer-1 46.6 | TRHR enhancer-2 inactive | TRHR agonist-2 inactive
COc1ccc(-c2cc(C(=O)NCCN3CCOCC3)c3cc(C(C)C)ccc3n2)cc1	TRHR enhancer-1 46.6 | TRHR enhancer-2 inactive | TRHR agonist-2 inactive
CCc1noc(C)c1C(=O)Nc1nc2c(C)cccc2s1	TRHR enhancer-1 55.5 | TRHR enhancer-2 inactive | TRHR agonist-2 inactive
Nc1nc(SCC(=O)N2CCOCC2)[nH]c(=O)c1-c1ccccc1	TRHR enhancer-1 65 | TRHR enhancer-2 inactive | TRHR agonist-2 inactive
COc1ccc(C(=O)NNC(=O)c2ccc(C(C)(C)C)cc2)cc1	none
CCC(Sc1nc2ncccc2[nH]1)C(=O)NCCc1ccccc1 (configuration not stated)	TRHR agonist-1 59.6 | TRHR enhancer-2 inactive | TRHR agonist-2 inactive
COc1cccc(C(=O)C2CCCN(C(=O)CCc3scnc3C)C2)c1 (configuration not stated)	none
Nc1ncnc(Nc2ccc(F)c(Cl)c2)n1	TRHR enhancer-1 45.0 | TRHR enhancer-2 inactive | TRHR agonist-2 inactive
C=CCN1C(=O)/C(=C\C=C2\N(C)c3ccccc3C2(C)C)SC1=S	none
COc1cc(=O)n2c(c1C(=O)N(C)Cc1cscn1)CCN(C(=O)c1cccc(C)c1C)CC2	none (no result: TRPML1 ag, TRHR enhancer-1, TRHR agonist-1, TRPML1 blocker)
O=C(NCc1ccccn1)c1n[nH]c(=O)c2ccccc12	none
Cc1ccc(NC(=O)c2ccccc2-c2ccccc2C(=O)O)cc1	none
COc1cc(S(=O)(=O)N2CCCCC2)ccc1NC(=O)c1ccccc1Cl	none
CCC1(C2CCN(C(=O)c3csc(C(C)=O)c3)CC2)NC(=O)N(CCc2scnc2C)C1=O (configuration not stated)	none (no result: TRPML1 ag, TRHR enhancer-1, TRHR agonist-1, TRPML1 blocker)
O=[S+]([O-])(NC[C@H]1CCC[C@H](CN[S+](=O)([O-])c2c(F)cccc2F)C1)c1ccc2c(c1)OCCO2	none (no result: TRPML1 ag, Glioma ERSR ind, TRPML1 blocker)
CC(C)CCNC(=O)CCn1c(=S)oc2ccccc21	TRHR enhancer-1 53 | TRHR enhancer-2 inactive | TRHR agonist-2 inactive
COc1ccccc1N1CCN(c2nc(CNC(=O)c3cc(C)oc3C)nc3ccccc23)CC1	none (no result: TRPML1 ag, TRHR enhancer-1, TRHR agonist-1, TRPML1 blocker)
CCOc1ccc(Nc2ccc(N3C(=O)CCC3=O)cc2[N+](=O)[O-])cc1	TRHR enhancer-1 48 | TRHR enhancer-2 inactive | TRHR agonist-2 inactive
CCCn1c2ccccc2c2nnc(SC(CC)C(=O)Nc3sc4c(c3C#N)CCCC4)nc21 (configuration not stated)	none | TRHR enhancer-2 inactive | TRHR agonist-2 inactive
NC(=O)CC(NC(=O)Cc1ccc(Br)cc1)c1ccc(N2CCC(Br)CC2)c([N+](=O)[O-])c1 (configuration not stated)	TRHR enhancer-1 52 | TRHR enhancer-2 inactive | TRHR agonist-2 inactive
COc1ccccc1C1CC(c2ccc(NS(C)(=O)=O)cc2)=NN1S(=O)(=O)c1ccccc1 (configuration not stated)	none
Cc1cc(C=C2C(=O)c3ccccc3C2=O)c(C)n1-c1ccc(C(=O)O)cc1	TRHR enhancer-1 48.6 | TRHR enhancer-2 inactive | TRHR agonist-2 inconclusive
CC(C)(C)c1ccc(-c2csc(NNC3=NCCCCC3)n2)cc1	TRHR enhancer-1 55.1 | TRHR enhancer-2 inactive | TRHR agonist-2 inactive
O=C1OCC2=C1C(c1ccc(F)cc1)CC(=O)N2c1ccc(F)cc1 (configuration not stated)	none (no result: TRPML1 ag, Glioma ERSR ind, TRPML1 blocker)
CN1/C(=C\C=O)C(C)(C)c2ccccc21	none
C/C(CC(=O)N1CCN(C=O)CC1)=N\NC(=O)c1ccc(Cl)cc1	none
Cc1ccc(-n2ncc3c(N4CCC(C(N)=O)CC4)ncnc32)c(C)c1	none
